10 sequences from PMC8384837, “Expanding the binding specificity for RNA recognition by a PUF domain” can be followed below.

Assay in all cases: yeast three-hybrid, YBZ-1, SC-Leu-His + 0.5 mM 3-AT, 4 days
Conditions in all cases: tags: N-Gal4 AD-HA kept; label: inside an RPR1-promoter hybrid RNA with tandem MS2 sites; ssRNA

One test addresses PUM1 PUF domain R4-GWP (Homo sapiens, UniProt Q14671 828-1176, N971G;H972W;Q975P). The gist of the method: (§1)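 A centromeric plasmid in strain YBZ-1 co-expressed Pumilio-1 PUF domain libraries, randomized at the three base-contacting residues of each repeat, with matching RNA elements; the strain carries a LexA–MS2 coat fusion and a HIS3 reporter. After four days on SC-Leu (input) or SC-Leu-His + 0.5 mM 3-AT (selection), the repeat regions were PCR-amplified and Illumina-sequenced. The interaction score is the log change in variant frequency from input to selection, using log2 and a pseudocount of 1 where absent.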

Another test addresses PUM1 PUF domain R7-GCL (Homo sapiens, UniProt Q14671 828-1176, S1079G;N1080C;E1083L). The gist of the method:
as §1

A further test deals with PUM1 PUF domain R7-KSS (Homo sapiens, UniProt Q14671 828-1176, S1079K;N1080S;E1083S). In outline:
as §1

In the next test the target is PUM1 PUF domain R7-KRA (Homo sapiens, UniProt Q14671 828-1176, S1079K;N1080R;E1083A). The gist of the method:
as §1

The target of a further test is PUM1 PUF domain R2-LWD (Homo sapiens, UniProt Q14671 828-1176, N899L;Y900W;Q903D). In outline: as §1
The target of a further test is PUM1 PUF domain R5-KSM (Homo sapiens, UniProt Q14671 828-1176, C1007K;R1008S;Q1011M). In outline:
as §1

The next test concerns the target PUM1 PUF domain R1-RQE (Homo sapiens, UniProt Q14671 828-1176, S863R;R864Q;Q867E). In outline:
as §1

The target of the next test is PUM1 PUF domain R1-KCT (Homo sapiens, UniProt Q14671 828-1176, S863K;R864C;Q867T). In outline: as §1
A further test deals with PUM1 PUF domain R1-HKR (Homo sapiens, UniProt Q14671 828-1176, S863H;R864K;Q867R). In outline:
as §1

A further test has as its target PUM1 PUF domain R1-TLE (Homo sapiens, UniProt Q14671 828-1176, S863T;R864L;Q867E). In outline: as §1

For “GGCUAGAACUAGUGGAUCCCCCGGCGCCCGGCGGCUCGAGCCCGGGUAAGUGUACAUAGUCUGCAUGCCGCCGGGCGCCAUGCCUGCAGGUCGACUCUAGAAAACAUG”, in the test with PUM1 PUF domain R4-GWP, the binding signal was 7 log2 enrichment (interaction score).

For the sequence “GGCUAGAACUAGUGGAUCCCCCGGCGCCCGGCGGCUCGAGCCCGGGUAAGUGUAAAUAGUCUGCAUGCCGCCGGGCGCCAUGCCUGCAGGUCGACUCUAGAAAACAUG”, the binding signal with PUM1 PUF domain R4-GWP was 6.31 log2 enrichment (interaction score). Turning to “GGCUAGAACUAGUGGAUCCCCCGGCGCCCGGCGGCUCGAGCCCGGGUAAGUUUAAAUAGUCUGCAUGCCGCCGGGCGCCAUGCCUGCAGGUCGACUCUAGAAAACAUG”, the binding signal in the test with PUM1 PUF domain R7-GCL is 2.65 log2 enrichment (interaction score); in the test with PUM1 PUF domain R7-KSS, 4.3 log2 enrichment (interaction score); with PUM1 PUF domain R7-KRA it was 3.25 log2 enrichment (interaction score). Consider “GGCUAGAACUAGUGGAUCCCCCGGCGCCCGGCGGCUCGAGCCCGGGUAAGUGUAAAAAGUCUGCAUGCCGCCGGGCGCCAUGCCUGCAGGUCGACUCUAGAAAACAUG”, for which the binding signal in the test with PUM1 PUF domain R2-LWD was 5.97 log2 enrichment (interaction score). As for “GGCUAGAACUAGUGGAUCCCCCGGCGCCCGGCGGCUCGAGCCCGGGUAAGUGUCAAUAGUCUGCAUGCCGCCGGGCGCCAUGCCUGCAGGUCGACUCUAGAAAACAUG”, the binding signal in the test with PUM1 PUF domain R5-KSM is 3.66 log2 enrichment (interaction score). As for “GGCUAGAACUAGUGGAUCCCCCGGCGCCCGGCGGCUCGAGCCCGGGUAAGUGUAAAUCGUCUGCAUGCCGCCGGGCGCCAUGCCUGCAGGUCGACUCUAGAAAACAUG”, the binding signal in the test with PUM1 PUF domain R1-RQE is 2.21 log2 enrichment (interaction score); in the test with PUM1 PUF domain R1-KCT it was 6.39 log2 enrichment (interaction score).

For “GGCUAGAACUAGUGGAUCCCCCGGCGCCCGGCGGCUCGAGCCCGGGUAAGUGUAUAUAGUCUGCAUGCCGCCGGGCGCCAUGCCUGCAGGUCGACUCUAGAAAACAUG”, the binding signal with PUM1 PUF domain R4-GWP is 7.78 log2 enrichment (interaction score).

In the case of “GGCUAGAACUAGUGGAUCCCCCGGCGCCCGGCGGCUCGAGCCCGGGUAAGUGUAAAUUGUCUGCAUGCCGCCGGGCGCCAUGCCUGCAGGUCGACUCUAGAAAACAUG”, the binding signal with PUM1 PUF domain R1-HKR was 3.25 log2 enrichment (interaction score); in the test with PUM1 PUF domain R1-TLE, 4.15 log2 enrichment (interaction score). For “GGCUAGAACUAGUGGAUCCCCCGGCGCCCGGCGGCUCGAGCCCGGGUAAGUCUAAAUAGUCUGCAUGCCGCCGGGCGCCAUGCCUGCAGGUCGACUCUAGAAAACAUG”, the figures for the binding signal with PUM1 PUF domain R7-KSS and in the test with PUM1 PUF domain R7-KRA were 2.54 log2 enrichment (interaction score) and 5.25 log2 enrichment (interaction score), respectively.

For the sequence “GGCUAGAACUAGUGGAUCCCCCGGCGCCCGGCGGCUCGAGCCCGGGUAAGUGUAAAUGGUCUGCAUGCCGCCGGGCGCCAUGCCUGCAGGUCGACUCUAGAAAACAUG”, the binding signal is 1.2 log2 enrichment (interaction score) with PUM1 PUF domain R1-RQE, 3.31 log2 enrichment (interaction score) with PUM1 PUF domain R1-KCT and 3.5 log2 enrichment (interaction score) with PUM1 PUF domain R1-TLE.
